Screening data from PubChem BioAssay.
TIM10 inh: growth inhibitors of TIM10 yeast strain | S. cerevisiae TIM10 strain growth, BacTiter-Glo luminescence, 24 h | inhibition, % at 10 µM | 330,000 compounds, 1.4% hits | AID 463195;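 active means inhibition of 40% or more at the single tested concentration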;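 further: wild-type TIM10 isogenic control strain grown at permissive 25 °C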
V-ATPase pHluor: yeast V-ATPase proton transport regulation by pHLuorin; S. cerevisiae, pHLuorin cytosolic pH fluorescence; response, % at 10 µM; 350,000 compounds, 0.37% hits; in the data active means response mostly above about 7.3%, no sharp cut-off; inactive means mostly below about 5.4%; further: actives read high
PfHsp90 set2: inhibits growth of yeast expressing Plasmodium falciparum Hsp90. S. cerevisiae expressing PfHsp90, BacTiter-Glo ATP, 48 h; yeast lacking PDR1 and PDR3 efflux regulators. inhibition, % at 9.4 µM. 310,000 compounds, 0.32% hits. AID 504621;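 active means every replicate shows inhibition above about 80%, whatever the replicate mean, limit read from the data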
SKKanGAS inh: SKKanGAS growth inhibition; S. pyogenes SKKanGAS, kanamycin growth, BacTiter-Glo, 6 h; inhibition, % at 7.5 µM; 300,000 compounds, 1.3% hits;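 active means mean replicate score, as percent of positive control median, at least 50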;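 further: strain carries kanamycin resistance gene driven by streptokinase promoter and grows in 40 µg/ml kanamycin; loss of luminescence reflects streptokinase promoter inhibition or plain growth inhibition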
tim10-1 inh: growth inhibitors of tim10-1 mutant yeast; S. cerevisiae tim10-1 ts strain growth, BacTiter-Glo, 24 h; inhibition, % at 20 µM; 330,000 compounds, 2.2% hits; AID 463190;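 active means inhibition of at least 40%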;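 further: mutant grown at 25 °C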
tim23-1 inh: inhibits growth of tim23-1 mutant yeast; 330,000 compounds, 1.3% hits; S. cerevisiae tim23-1 growth, BacTiter-Glo luminescence, 24 h; inhibition, % at 20 µM;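 active means growth inhibition of the mutant yeast at or above 50%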;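 further: temperature-sensitive mutant grown at 25 °C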
tim23-1 confirm: tim23-1 yeast growth inhibition, confirmed; AID 463218; shares compounds with tim23-1 inh; S. cerevisiae tim23-1 growth, BacTiter-Glo luminescence, 24 h; inhibition, % at 20 µM; 4,400 compounds, 83% hits;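 active means inhibition above about 39% in either of two replicate wells at 20 µM, limit read from the data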;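 further: temperature-sensitive tim23-1 mutant grown at 25 °C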
Large screens that a line does not name were inactive (follow-up assays come after a bar, where shown). The list is not random: actives were taken first. Their share in the collection is about 4.6%.

CCOc1ccccc1-c1nnc(CS(=O)(=O)c2ccccc2)o1	none
Cc1ccc(S(=O)(=O)NC23CC4CC(CC(C4)C2)C3)cc1	tim23-1 inh 50.5 (no result: SKKanGAS inh) | tim23-1 confirm 52.1
COc1ccc(C2CC(=O)Oc3cc(C)c(Cl)c(C)c32)cc1 (stereo not drawn)	tim23-1 inh 51 (no result: SKKanGAS inh) | tim23-1 confirm inactive
O=C(Nc1cccc(N=Cc2cc(Cl)cc(Br)c2O)c1)c1ccco1	tim23-1 inh 78 | tim23-1 confirm 90
N=c1n(CCO)c2ccccc2n1CCOc1ccccc1	tim23-1 inh 65.4 | tim23-1 confirm inactive
CC(C)Cn1c(/C=C/c2ccccc2)nc2ccccc21	tim23-1 inh 56 | tim23-1 confirm 46
Cc1ccc2nc(-c3ccc(NC(=S)NC(=O)C(C)C)cc3)sc2c1	none
COc1ccc(C2CC(c3ccc(C(F)(F)F)cc3)=NN2c2ccc(S(N)(=O)=O)cc2)cc1 (stereo not drawn)	tim23-1 inh 50.8 (no result: SKKanGAS inh) | tim23-1 confirm inactive
CN1CCN(S(=O)(=O)c2ccc3c(c2)oc(=O)n3C)CC1	none
O=C(NN=C1c2ccccc2-c2ccccc21)c1ccccc1	tim23-1 inh 50.4 | tim23-1 confirm 65.8
COc1ccccc1-c1ccc([C@@H]2C[C@H]3[C@@H](CN2)CON3C)cc1	none (no result: TIM10 inh, PfHsp90 set2, SKKanGAS inh, tim10-1 inh, tim23-1 inh)
CC(NC(=O)C1CCC(CNS(=O)(=O)c2ccc3c(c2)C(C)(C)C(=O)N3C)CC1)c1ccccc1 (stereo not drawn)	none
Cc1ccc(Nc2nc(Cl)nc(NC(C)(C)C)n2)cc1	tim23-1 inh 50 | tim23-1 confirm 40
Cc1c(NCc2cc(Cl)cc(Cl)c2O)c(=O)n(-c2ccccc2)n1C	SKKanGAS inh 85, tim23-1 inh 55 | tim23-1 confirm inactive
CC(NC(=O)c1cccc(S(=O)(=O)N2CCN(C)CC2)c1)c1ccc(Cl)cc1Cl (stereo not drawn)	none
O=C(CNc1ccc2ccccc2c1)N/N=C/c1ccncc1	none
CCCCSc1ncnc2c1ncn2C1CCCCO1 (stereo not drawn)	none (no result: TIM10 inh, SKKanGAS inh, tim10-1 inh, tim23-1 inh)
Oc1c(Cl)cccc1C=Nc1cc(C(F)(F)F)ccc1N1CCCC1	none
COc1ccc(CNC(=S)Nc2ccccc2)cc1Cl	tim23-1 inh 65.1 | tim23-1 confirm inactive
COCCCN(C(=S)Nc1cc(Cl)cc(Cl)c1)C(C)c1ccncc1 (stereo not drawn)	tim23-1 inh 50.3 | tim23-1 confirm 46.6
COc1cccc2[nH]c3c(N4CCN(Cc5ccc6c(c5)OCO6)CC4)ncnc3c12	none (no result: V-ATPase pHluor, PfHsp90 set2)
N#C/C(N)=C(/C#N)N=Cc1cccc(Cl)c1	tim23-1 inh 52.2 | tim23-1 confirm 51.5
Cc1c(NS(=O)(=O)c2cccc(C(=O)OCC(=O)c3ccc(Cl)cc3)c2)c(=O)n(-c2ccccc2)n1C	none (no result: TIM10 inh, SKKanGAS inh, tim10-1 inh, tim23-1 inh)
CCOC(=O)c1cnc2ccc(C(=O)OC)cc2c1Nc1ccc2c(c1)OCCO2	none
CN(/N=C/c1ccc(-c2ccc([N+](=O)[O-])cc2)o1)c1ccccc1	none
O=c1c(O)c(-c2ccccc2)oc2cc(O)cc(O)c12	tim23-1 inh 58 (no result: SKKanGAS inh) | tim23-1 confirm 61
OC[C@@H]1[C@@H](c2ccc(F)cc2)C(c2cccc(Cl)c2)=NN1c1ccccc1	tim23-1 inh 52.6 (no result: SKKanGAS inh) | tim23-1 confirm inactive
CC1(C)Cc2noc(N)c2C(C)(C)N1OC(=O)c1ccccc1	none
COc1ccccc1Nc1nc(N)nc(CSC(=S)N2CCN(c3ccccc3)CC2)n1	none
CCC(=O)NC(c1ccc(C)cc1)c1cc(Cl)c2cccnc2c1O (stereo not drawn)	tim23-1 inh 53.6 (no result: SKKanGAS inh) | tim23-1 confirm 58.0
Cc1[nH]nc(C(=O)NN=Cc2ccccc2Cl)c1N=NN(C)C	none (no result: TIM10 inh, SKKanGAS inh, tim10-1 inh, tim23-1 inh)
OC[C@@H]1[C@@H](c2ccc(Cl)cc2)C(c2ccccc2)=NN1c1ccccc1	tim23-1 inh 52.7 (no result: SKKanGAS inh) | tim23-1 confirm inactive
Cc1cccc(C)c1Nc1nnc(SCC(=O)c2ccc(Br)s2)s1	tim23-1 inh 52.5 | tim23-1 confirm 61.1
N#Cc1ccc(OCC(=O)N2CCN(c3ccc(C(F)(F)F)cn3)CC2)cc1	none (no result: SKKanGAS inh)
O=C(N/N=C/c1ccccc1Cl)c1ccncc1	none
COc1cccc(/C=N/NC(=O)c2cc(C34CC5CC(CC(C5)C3)C4)[nH]n2)c1	tim23-1 inh 65.7 | tim23-1 confirm 41.5
O=C(Nc1cccc(NC(=O)c2ccco2)c1)c1cccc(Br)c1	tim23-1 inh 58 | tim23-1 confirm 60
CCc1nc(NC(=O)c2sc(C)nc2C)sc1C(=O)OC	none
CCc1nnc(NC(=O)/C=C/c2cccs2)s1	none
COC(=O)C1=NN(c2ccc(C)cc2)C2(S1)SC(C(C)=O)=C(C)N2c1ccccc1 (stereo not drawn)	tim23-1 inh 51 (no result: PfHsp90 set2) | tim23-1 confirm 40
O=C(c1ccc(O)cc1)c1ccc(O)cc1O	none
COCCCN(C(=S)Nc1cc(Cl)cc(Cl)c1)C(C)c1ccccn1 (stereo not drawn)	tim23-1 inh 62.7 | tim23-1 confirm 52.7
Cn1c(-c2sc3ccccc3c2Cl)n[nH]c1=S	tim23-1 inh 51.7 | tim23-1 confirm 43.5
O=C(NC(=S)N(Cc1ccccc1)c1ccccn1)C1CC1	none
CCOc1ccc2[nH]c3nc(SCC(=O)NCC4CCCO4)nnc3c2c1 (stereo not drawn)	none
COC(=O)[C@H](CC(C)C)N1Cc2cc(OC)cc(OC)c2-c2ccccc2S1(=O)=O	tim23-1 inh 50 (no result: SKKanGAS inh) | tim23-1 confirm inactive
Cc1ccc(S(=O)(=O)N2CCN(c3ccccc3)CC2)c(C)c1	none
CCCC(NC(=S)NCC1CCCO1)C12CC3CC(CC(C3)C1)C2 (stereo not drawn)	SKKanGAS inh inconclusive, tim23-1 inh 51 | tim23-1 confirm 51
